Test in all cases: NCI-60 one-dose screen, 48 h (100 = growth as untreated, 0 = no growth, -100 = all killed)
One test relates to SK-MEL-2 melanoma. The following applies: 10 µM.
Another test has as its system EKVX NSCLC. Particulars: 10 µM.
Another test relates to SN12C renal. Particulars: 10 µM.
Another test concerns UO-31 renal. The following applies: 10 µM.
A further test deals with TK-10 renal. The following applies: 10 µM unless noted.
Another test relates to ACHN renal. Particulars: 10 µM.
The next test relates to CAKI-1 renal. The following applies: 10 µM.
A further test deals with HL-60(TB) leukemia. The following applies: 10 µM.
For a further test, the system named is CCRF-CEM leukemia. Particulars: 10 µM.

Where “and” joins values, the source holds several entries; their conditions need not be identical. Equal entries are not always repeated. Compounds without any hit were thinned out: in the full panel of roughly 83,000, 20% have a hit.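 Negative percent growth values reflect cell death: -40 means 40% of the cells present at the start died, and -100 means all died.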 Calls of active or inactive are those of the source. The calls were made as follows: active = growth percent below 10; inactive = the rest.

Growth data for 13 compounds are collected here from PubChem BioAssay (NCI).

For the compound `C/C1=C\[C@H](C)C[C@H](C)OC(=O)C[C@H](c2ccc(O)cc2)NC(=O)[C@@H](Cc2c(Br)[nH]c3ccccc23)N(C)C(=O)[C@H](C)NC(=O)[C@@H](C)C1`, the growth is -67.3% (active) in the test with SK-MEL-2 melanoma; -23.6% (active) with EKVX NSCLC; 14.2% (inactive) in the test on SN12C renal; -92.1% (active) in the test on UO-31 renal; -81.7% (active) with TK-10 renal; -18.7% (active) in the test on ACHN renal. The growth was -43.2% (active) in the test with CAKI-1 renal, -44% (active) in the test with HL-60(TB) leukemia and -21.5% (active) in the test on CCRF-CEM leukemia.

Take `Oc1ccccc1-c1ccccc1`: the growth was 98.1% (inactive) and 98.2% (inactive) with SK-MEL-2 melanoma; 116% (inactive) with EKVX NSCLC; 104% (inactive) and 92.6% (inactive) with SN12C renal; 91.1% (inactive) with UO-31 renal; 97.4% (inactive) and 105% (inactive) with TK-10 renal; 95.2% (inactive) and 104% (inactive) with ACHN renal. Moreover, the growth is 97.4% (inactive) and 121% (inactive) in the test on CAKI-1 renal; 96.2% (inactive) and 103% (inactive) in the test on HL-60(TB) leukemia; 103% (inactive) and 94.8% (inactive) with CCRF-CEM leukemia.

Take `COS(=O)(=O)c1ccccc1`: the growth is 101% (inactive) with SK-MEL-2 melanoma; 112% (inactive) with EKVX NSCLC; 112% (inactive) with SN12C renal; 89.5% (inactive) in the test on UO-31 renal; 104% (inactive) in the test with TK-10 renal; 101% (inactive) in the test on ACHN renal. The growth is 104% (inactive) in the test with CAKI-1 renal, 106% (inactive) with HL-60(TB) leukemia and 99.7% (inactive) with CCRF-CEM leukemia.

`O=C1CCC(=O)N1SC(Cl)(Cl)Cl`: the growth with SK-MEL-2 melanoma was 97% (inactive); in the test with EKVX NSCLC, 117% (inactive); in the test with SN12C renal it was 102% (inactive); with UO-31 renal it was 99.1% (inactive); in the test on TK-10 renal, 99.2% (inactive); with ACHN renal, 110% (inactive). Besides, the growth with CAKI-1 renal is 109% (inactive); in the test on HL-60(TB) leukemia, 100% (inactive); in the test with CCRF-CEM leukemia, 94.5% (inactive).

Turning to `C[CH2][Hg][S]c1ccccc1C(=O)O`, the growth was -52.4% (active) in the test with SK-MEL-2 melanoma; 63.6% (inactive) in the test on EKVX NSCLC; -60.6% (active) in the test with SN12C renal; -61.8% (active) with UO-31 renal; -94.2% (active) in the test with TK-10 renal; -92.9% (active) with ACHN renal. Moreover, the values for the growth in the test with CAKI-1 renal, in the test on HL-60(TB) leukemia and in the test with CCRF-CEM leukemia were -95.2% (active), -17.6% (active) and -17.5% (active), respectively.

Turning to `CC(=O)[O][Hg][c]1c(C)c(C)cc(C)c1C`, the growth in the test with SK-MEL-2 melanoma is -48.3% (active); in the test on EKVX NSCLC, -62.9% (active); in the test on SN12C renal, -13.8% (active); in the test on UO-31 renal it was -86.2% (active); in the test on TK-10 renal, -82.6% (active); in the test with ACHN renal it was 34.1% (inactive). Further, the growth was -83.9% (active) with CAKI-1 renal, -13.1% (active) in the test on HL-60(TB) leukemia and 3.85% (active) in the test on CCRF-CEM leukemia.

For the compound `COC(C(=O)C(O)C(C)O)C1Cc2cc3cc(OC4CC(OC(C)=O)C(OC5CC(O)C(OC)C(C)O5)C(C)O4)cc(O)c3c(O)c2C(=O)C1OC1CC(OC2CC(OC3CC(C)(O)C(OC(=O)C(C)C)C(C)O3)C(O)C(C)O2)C(O)C(C)O1` (configuration not stated), the growth was -60.7% (active) with SK-MEL-2 melanoma; -16% (active) in the test with EKVX NSCLC; 5.41% (active) in the test on SN12C renal; -35.2% (active) in the test on UO-31 renal; 20.2% (inactive) in the test on TK-10 renal; 3.27% (active) in the test on ACHN renal. In addition, the growth in the test with CAKI-1 renal is 17.1% (inactive); in the test with HL-60(TB) leukemia, -46.3% (active); in the test with CCRF-CEM leukemia, -13.4% (active).

Regarding `Cc1cc([N+](=O)[O-])c2ccccc2[n+]1[O-]`, the growth with SK-MEL-2 melanoma was -57.5% (active) and -79.5% (active); in the test with EKVX NSCLC it was 89.4% (inactive); in the test on SN12C renal, -5.98% (active) and -21.1% (active); with UO-31 renal, -26.7% (active) and -48.8% (active); in the test on TK-10 renal it was -31.3% (active) and -29.9% (active); in the test on ACHN renal, -35.6% (active) and -73.4% (active). The growth was 8.17% (active) and -82.2% (active) in the test on CAKI-1 renal; 41% (inactive) and -30.6% (active) in the test with HL-60(TB) leukemia; 17% (inactive) and -2.8% (active) in the test on CCRF-CEM leukemia.

Take `CC(C)C1(NC(=O)C2CC3c4cccc5[nH]cc(c45)CC3N(C)C2)OC2(O)C3CCCN3C(=O)C(Cc3ccccc3)N2C1=O` (configuration not stated): the growth was 107% (inactive) in the test on SK-MEL-2 melanoma; 98.8% (inactive) with EKVX NSCLC; 99.4% (inactive) in the test on SN12C renal; 91.3% (inactive) in the test with UO-31 renal; 123% (inactive) in the test with TK-10 renal; 83% (inactive) in the test on ACHN renal. The growth in the test on CAKI-1 renal was 110% (inactive); in the test on HL-60(TB) leukemia it was 73.9% (inactive); in the test with CCRF-CEM leukemia it was 135% (inactive).

In the case of `CC[C@@]1(O)C[C@H](OC2CC(N(C)C)C(O)C(C)O2)c2c(cc3c(c2O)C(=O)c2c(O)ccc(O)c2C3=O)[C@H]1C(=O)OC` (some centres not stated), the growth in the test with SK-MEL-2 melanoma was -57.1% (active); in the test with EKVX NSCLC, -47.8% (active); with SN12C renal, -42.7% (active); with UO-31 renal, -64.7% (active); in the test on TK-10 renal, -50.4% (active); in the test with ACHN renal, -88.4% (active). Also, the growth in the test on CAKI-1 renal was -71.8% (active); with HL-60(TB) leukemia, -68.9% (active); in the test on CCRF-CEM leukemia it was -30.1% (active).

With `O=c1[nH]c2ccccc2n1C1CCN(CCCC(c2ccc(F)cc2)c2ccc(F)cc2)CC1`, the growth is 95.8% (inactive) and 63.6% (inactive) with SK-MEL-2 melanoma; 42.1% (inactive) and 51.4% (inactive) in the test on EKVX NSCLC; 40.7% (inactive) and 58% (inactive) with SN12C renal; 33.1% (inactive) and 12.5% (inactive) in the test on UO-31 renal; 62.1% (inactive) and 63.3% (inactive) with TK-10 renal; 44.4% (inactive) with ACHN renal. Moreover, the growth with CAKI-1 renal was 35.5% (inactive) and 54% (inactive); with HL-60(TB) leukemia, -41.7% (active) and -41.6% (active); in the test with CCRF-CEM leukemia, -0.815% (active) and 31.2% (inactive).

As to `O=S(=O)(F)c1ccc(Cl)cc1`, the growth in the test with SK-MEL-2 melanoma is 124% (inactive); in the test on EKVX NSCLC, 110% (inactive); in the test on SN12C renal it was 105% (inactive); with UO-31 renal, 91.5% (inactive); in the test on TK-10 renal it was 107% (inactive); in the test on ACHN renal, 111% (inactive). Further, the growth is 105% (inactive) in the test with CAKI-1 renal, 123% (inactive) with HL-60(TB) leukemia and 92.7% (inactive) in the test on CCRF-CEM leukemia.

As to `O=[N+]([O-])/C=C/c1ccc([N+](=O)[O-])cc1`, the growth is -43.8% (active) and 79.7% (inactive) in the test on SK-MEL-2 melanoma; 78.2% (inactive) and 84.1% (inactive) in the test with EKVX NSCLC; 64.4% (inactive) and 62% (inactive) with SN12C renal; -82.9% (active) and 62.7% (inactive) in the test on UO-31 renal; 18.8% (inactive) and 88.6% (inactive) in the test on TK-10 renal; 21.5% (inactive) and 76.4% (inactive) in the test on ACHN renal. The growth in the test with CAKI-1 renal was 38.8% (inactive); in the test on HL-60(TB) leukemia it was 17.1% (inactive) and 55.2% (inactive); with CCRF-CEM leukemia, 34.8% (inactive).
